Reference: PubChem BioAssay (NCI)
Compounds without any hit were thinned out: in the full panel of roughly 83,000, 20% have a hit.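 A percent growth of 40 corresponds to 60% growth inhibition; 0 means no net growth; -100 means all cells died. Active threshold: below 10.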 The source made the active and inactive calls.

Columns and labels:
Assay in all cases: NCI-60 one-dose screen, 48 h (100 = growth as untreated, 0 = no growth, -100 = all killed)
Conditions in all cases: 10 µM unless noted
T-47D breast = system: T-47D breast
BT-549 breast = system: BT-549 breast
MDA-MB-435 melanoma = system: MDA-MB-435 melanoma
SW-620 colon = system: SW-620 colon
MCF7 breast = system: MCF7 breast
HCC-2998 colon = system: HCC-2998 colon
KM12 colon = system: KM12 colon
HCT-116 colon = system: HCT-116 colon

Measured: growth

CCCCCS(=O)(=O)Nc1ccc(C(=O)O)cc1
inactive: T-47D breast 89.2% | BT-549 breast 107% | MDA-MB-435 melanoma 106% | SW-620 colon 106% | MCF7 breast 97% | HCC-2998 colon 114% | KM12 colon 103%

CCC1(C2CCCC2)NC(=O)NC1=O (configuration not stated)
inactive: T-47D breast 93.4% | BT-549 breast 95.3% | MDA-MB-435 melanoma 102% | SW-620 colon 104% | MCF7 breast 83.9% | HCT-116 colon 99.3% | KM12 colon 116%

COC(=O)c1c2c(c(C)[n+]([O-])c1C)C(=O)C(NCc1ccc(F)c(Cl)c1)=CC2=O
active: T-47D breast -5.44% | MDA-MB-435 melanoma -82.4% | SW-620 colon 5.47% | MCF7 breast -32.8%
inactive: BT-549 breast 43.7% | HCC-2998 colon 13.3% | KM12 colon 11.5%

Cc1cc(NCCCCNc2ccnc3cc(Cl)ccc23)nc(Nc2ccc(C(=O)N3CCCC3)cc2)n1
inactive: BT-549 breast 93.2% | MCF7 breast 12.7% | KM12 colon 55.7%
active: T-47D breast -31.2% | MDA-MB-435 melanoma -45% | SW-620 colon -11.8% | HCT-116 colon 2.57% | HCC-2998 colon 8.57%

CCCCCCCCCCCC(c1ccccc1)[N+](C)(C)C (configuration not stated)
active: T-47D breast 2.28% | BT-549 breast -36.3% | MDA-MB-435 melanoma 8.21% | HCT-116 colon 9.83% | KM12 colon -20.7%
inactive: SW-620 colon 41.9% | MCF7 breast 16.1%

CC(C)(C)OC(=O)Nc1ccc2c(c1)C(NC(=O)Nc1cccc(C#N)c1)CC(C)(C)O2 (configuration not stated)
inactive: T-47D breast 34.2% | BT-549 breast 29% | MDA-MB-435 melanoma 39.4% | SW-620 colon 48.7% | MCF7 breast 32.1% | HCT-116 colon 30.7% | KM12 colon 49.5%

COc1ccc2c(c1)O/C(=C\c1cccc(OCC(=O)Nc3nc4ccccc4s3)c1)C2=O
inactive: T-47D breast 62.1% | MDA-MB-435 melanoma 96.5% | SW-620 colon 79% | MCF7 breast 73.7% | HCT-116 colon 76.5% | KM12 colon 88.2%
active: BT-549 breast -51.7%

Cc1ccc(C(=O)C2=C(O)C(=O)N(Cc3cccnc3)C2c2ccccc2F)o1 (configuration not stated)
inactive: T-47D breast 95.2% | BT-549 breast 99.2% | MDA-MB-435 melanoma 102% | SW-620 colon 103% | MCF7 breast 98.3% | HCT-116 colon 95.2% | HCC-2998 colon 94.3% | KM12 colon 106%

COc1ccc2c(c1)C(=O)/C(=C/c1cccc(OCC(=O)Nc3nc(C)c(C)s3)c1)O2
inactive: MDA-MB-435 melanoma 15.3% | MCF7 breast 40.5%
active: T-47D breast -6.43% | BT-549 breast -81.9% | SW-620 colon -76.9% | HCT-116 colon -96.5% | KM12 colon 9.4%

C=C1C(=O)O[C@H]2[C@H]1CC/C(COC(=O)C(=O)c1c[nH]c3ccccc13)=C\CC[C@@]1(C)O[C@@H]21
active: T-47D breast -56.8% | BT-549 breast -67.3% | MDA-MB-435 melanoma -59.4% | SW-620 colon -64.9% | MCF7 breast -16.9% | HCT-116 colon -88.6% | HCC-2998 colon -79.5% | KM12 colon -56.5%

NC(N)=NN=C(c1ccccc1)c1ccccc1
active: MDA-MB-435 melanoma -23.8%
inactive: T-47D breast 12.2% | BT-549 breast 44.1% | SW-620 colon 28.1% | MCF7 breast 16.3% | HCT-116 colon 29% | KM12 colon 32.5%

CCN(CCNc1ccc(C)c2sc3ccccc3c(=O)c12)CC(C)(C)O
inactive: T-47D breast 80.7% | BT-549 breast 93.4% | MDA-MB-435 melanoma 79% | SW-620 colon 73.6% | MCF7 breast 81.8% | HCT-116 colon 60% | KM12 colon 48.3%

COc1cccc(-c2nn(-c3ccccc3)cc2-c2ccnc(NCCNC(=O)c3ccccc3)c2)c1
inactive: T-47D breast 19.4% | BT-549 breast 38.4% | MDA-MB-435 melanoma 65.4% | SW-620 colon 77.2% | MCF7 breast 62.5% | HCT-116 colon 44.3% | HCC-2998 colon 71.2% | KM12 colon 57.3%

Cc1ccc(NS(=O)(=O)c2ccc3c(c2)C2OCCC2C(c2ccc(C(=O)C(C)C)cc2)N3)cc1C (configuration not stated)
inactive: T-47D breast 24.3% | BT-549 breast 54.3% | MDA-MB-435 melanoma 36.3% | SW-620 colon 51.4% | MCF7 breast 17.6% | HCT-116 colon 30.4% | HCC-2998 colon 62.2% | KM12 colon 36.5%

COc1ccc(-c2nc3c(c(=O)n2C(C)=O)C(c2ccc(Cl)cc2)c2sc4c(Cl)cccc4c2O3)cc1 (configuration not stated)
inactive: T-47D breast 11.9%
active: BT-549 breast -26.9% | MDA-MB-435 melanoma 0.072% | SW-620 colon -17.5% | MCF7 breast 4.61% | HCT-116 colon -58.6% | HCC-2998 colon -34.5% | KM12 colon -8.16%

COc1ccc(-c2cc(-c3cc(OC)c(OC)c(OC)c3)c(C#N)c(N3CCOCC3)n2)cc1O
inactive: T-47D breast 78.3% | BT-549 breast 48.3% | MDA-MB-435 melanoma 28.3% | SW-620 colon 23.1% | MCF7 breast 36.2% | HCT-116 colon 49.1% | KM12 colon 17.4%

COc1ccc2c(c1)O/C(=C\c1cccc(OCC(=O)Nc3nc(C)c(C)s3)c1)C2=O
inactive: T-47D breast 75.7% | MDA-MB-435 melanoma 80% | MCF7 breast 93.8% | HCT-116 colon 66.6%
active: BT-549 breast -81.9% | SW-620 colon -39% | KM12 colon 1.92%

Cn1c(-c2c(N)n(Cc3ccc(C(F)(F)F)cc3)c3nc(C#N)c(C#N)nc23)nc2ccccc21
inactive: MDA-MB-435 melanoma 14.9% | HCC-2998 colon 14.7%
active: T-47D breast 4.18% | BT-549 breast 7.95% | SW-620 colon 6.57% | MCF7 breast 8.74% | KM12 colon 5.33%

COc1ccc2c(c1)O/C(=C/c1ccc(OCC(=O)c3ccccc3)cc1)C2=O
inactive: T-47D breast 97.4% | BT-549 breast 119% | SW-620 colon 131% | MCF7 breast 118% | HCT-116 colon 94.1% | HCC-2998 colon 114% | KM12 colon 105%

CCCCc1ccc(Nc2ccc(Nc3ccc(CCCC)cc3S(=O)(=O)O)c3c2C(=O)c2ccccc2C3=O)c(S(=O)(=O)O)c1
inactive: T-47D breast 106% | BT-549 breast 94% | MDA-MB-435 melanoma 84.6% | SW-620 colon 98.6% | MCF7 breast 86.9% | HCC-2998 colon 117% | KM12 colon 96.9%

CS(=O)c1cccc(-c2ccc3nc(N)n(-c4ccc(C(F)(F)F)cc4)c(=O)c3c2)c1 (configuration not stated)
inactive: T-47D breast 77.1% | BT-549 breast 99.4% | MDA-MB-435 melanoma 105% | SW-620 colon 103% | MCF7 breast 104% | HCC-2998 colon 106% | KM12 colon 98.5%

O=C(/C=C/c1cccc(O)c1)c1cccc(-n2cc(-c3ccc4ccccc4c3)[nH]c2=O)c1
inactive: HCC-2998 colon 44.3%
active: T-47D breast -22.5% | BT-549 breast -29.8% | MDA-MB-435 melanoma -15.6% | SW-620 colon -55.1% | MCF7 breast -32.2% | KM12 colon -72%

COc1cc(C(=O)/C=C/c2c(C(F)(F)F)nc3sccn23)cc(OC)c1OC
active: T-47D breast -22.7% | BT-549 breast -14.2% | SW-620 colon -21.2% | MCF7 breast 6.82% | HCT-116 colon -85.3% | HCC-2998 colon -0.607% | KM12 colon -75.6%

C[n+]1cc2cc(C(N)=O)[nH]c3c(=N)c(Cl)c(N)c1c23
inactive: T-47D breast 48.3% | BT-549 breast 78.9% | SW-620 colon 30.8% | MCF7 breast 35.8% | HCC-2998 colon 65.5% | KM12 colon 74.5%
active: HCT-116 colon 6.54%

Cc1ccc2nc(NC(=O)CSc3nc(-c4ccccc4)c(C#N)c(=O)n3Cc3ccccc3)sc2c1
inactive: BT-549 breast 89.3% | MDA-MB-435 melanoma 45.7% | SW-620 colon 87.4% | MCF7 breast 86.2% | HCC-2998 colon 118% | KM12 colon 90.6%
active: T-47D breast -80.8%

C[C@]12CC[C@@H]3c4cc(OC(F)F)c(O)cc4CC[C@H]3[C@@H]1CC[C@@H]2OS(N)(=O)=O
active: MDA-MB-435 melanoma 0.824%
inactive: T-47D breast 47% | BT-549 breast 67.7% | SW-620 colon 31.2% | MCF7 breast 24.2% | HCC-2998 colon 47.5% | KM12 colon 18.9%

Cc1ccc2nc(C)c(-c3nnc(SCc4ccc(C#N)cc4)o3)n2c1
inactive: T-47D breast 89.3% | BT-549 breast 85.8% | MDA-MB-435 melanoma 101% | SW-620 colon 105% | MCF7 breast 77.8% | HCC-2998 colon 108% | KM12 colon 106%

CCN(CC)CCN1C(=O)c2c(c(C)c3c(oc4cc(O)ccc43)c2C)C1=O
inactive: T-47D breast 89.5% | BT-549 breast 86.7% | MDA-MB-435 melanoma 72.9% | HCC-2998 colon 92%
active: SW-620 colon -50.2% | MCF7 breast 3.63% | KM12 colon -80.1%

CC(C)(C)CC(C)(C)Nc1c(-c2ccncc2)nc2cnccn12
inactive: T-47D breast 86.1% | BT-549 breast 98.6% | MDA-MB-435 melanoma 99.2% | SW-620 colon 106% | MCF7 breast 96.5% | HCC-2998 colon 116% | KM12 colon 98.1%

O=c1c2cc(F)ccc2sc2c(NCCN3CCCCC3)nc3ccccc3c12
inactive: T-47D breast 66.9% | BT-549 breast 75.1% | MDA-MB-435 melanoma 29.5% | SW-620 colon 29.1% | MCF7 breast 15.8% | HCC-2998 colon 13.9% | KM12 colon 29%

COc1cccc(Nc2nccc(Nc3ccc4[nH]ncc4c3)n2)c1
active: T-47D breast -51.9% | BT-549 breast -15.9% | MDA-MB-435 melanoma -78.4% | SW-620 colon -69.3% | MCF7 breast -50.6% | HCC-2998 colon -7.35% | KM12 colon -44.3%

CNS(=O)(=O)c1n[nH]nc1-c1cc(C(C)(C)C)c(O)c(C(C)(C)C)c1
inactive: T-47D breast 78.9% | BT-549 breast 101% | MDA-MB-435 melanoma 106% | SW-620 colon 109% | MCF7 breast 93.8% | HCC-2998 colon 105% | KM12 colon 105%

CCOC(=O)c1c(/C=C/C(=O)O)nc2ccccc2c1/C=C/c1ccccc1
inactive: T-47D breast 36.4% | BT-549 breast 19.1% | MDA-MB-435 melanoma 21.6% | SW-620 colon 30.1% | MCF7 breast 30.2% | HCC-2998 colon 35.1% | KM12 colon 19.7%
